# Measured values reported in publication PMC4336329 (PLoS ONE, 2015).
# Out of some 310,000 compounds screened, about 2,200 (0.71%) showed an effect of 50% or more. The effect is printed as a negative number. Shown is part of a subset that was picked to be rich in strong results.
# Target: human ether-à-go-go-related gene (hERG) potassium channel (human, UniProt Q12809)
# Assay: primary screen, population patch clamp on CHO cells stably expressing hERG; higher = less effect of the substance
# Chain of human ether-à-go-go-related gene (hERG) potassium channel (Q12809 whole entry, looked up): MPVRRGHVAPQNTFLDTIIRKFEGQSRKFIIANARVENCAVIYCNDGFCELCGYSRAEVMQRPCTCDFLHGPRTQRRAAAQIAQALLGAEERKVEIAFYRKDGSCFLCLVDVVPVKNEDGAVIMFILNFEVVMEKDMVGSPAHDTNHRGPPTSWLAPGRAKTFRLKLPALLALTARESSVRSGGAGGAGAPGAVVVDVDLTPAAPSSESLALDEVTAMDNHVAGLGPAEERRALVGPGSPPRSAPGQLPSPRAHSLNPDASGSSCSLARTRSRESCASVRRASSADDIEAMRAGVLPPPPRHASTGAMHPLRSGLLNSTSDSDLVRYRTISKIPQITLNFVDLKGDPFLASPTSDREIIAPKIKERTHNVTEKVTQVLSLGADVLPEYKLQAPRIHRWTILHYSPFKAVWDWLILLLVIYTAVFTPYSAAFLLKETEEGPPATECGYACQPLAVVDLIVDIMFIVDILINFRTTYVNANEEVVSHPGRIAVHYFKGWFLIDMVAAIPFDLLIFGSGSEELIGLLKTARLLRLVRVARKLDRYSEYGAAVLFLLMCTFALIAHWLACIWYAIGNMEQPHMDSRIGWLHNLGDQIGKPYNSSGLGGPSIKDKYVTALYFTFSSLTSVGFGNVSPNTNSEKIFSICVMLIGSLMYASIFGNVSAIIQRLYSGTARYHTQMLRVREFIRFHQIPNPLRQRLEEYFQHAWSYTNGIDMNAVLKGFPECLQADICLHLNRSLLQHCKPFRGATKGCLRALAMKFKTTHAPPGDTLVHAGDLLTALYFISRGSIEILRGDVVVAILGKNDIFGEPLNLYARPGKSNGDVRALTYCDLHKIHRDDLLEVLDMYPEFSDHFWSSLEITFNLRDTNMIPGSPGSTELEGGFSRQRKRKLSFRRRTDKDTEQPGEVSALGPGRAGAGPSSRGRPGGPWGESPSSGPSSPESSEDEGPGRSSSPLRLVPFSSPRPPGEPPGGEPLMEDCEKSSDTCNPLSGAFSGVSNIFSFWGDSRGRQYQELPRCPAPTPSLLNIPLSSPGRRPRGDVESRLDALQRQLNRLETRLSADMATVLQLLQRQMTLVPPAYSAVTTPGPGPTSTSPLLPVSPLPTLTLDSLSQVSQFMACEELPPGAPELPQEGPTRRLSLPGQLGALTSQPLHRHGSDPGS
row,Compound,"hERG current change (%, negative = inhibition) at 1uM [%]"
1,COc1ccc(N2CCN(CC(O)COC(c3ccc(F)cc3)c3ccc(F)cc3)CC2)cc1.O=C(O)C(=O)O (centres unmarked),-74
2,COc1ccc(CN2CCC(n3nccc3NC(=O)C3CC3)CC2)cc1O,-18.7
3,COc1ccc(CN2CCC(n3nccc3NC(=O)c3cccc(F)c3)CC2)cc1O,-81.5
4,CCN(CC(=O)NCc1ccc(Cl)cc1)C(=O)CCC(=O)c1ccc(F)cc1,-52.2
5,CCN(CC)S(=O)(=O)c1ccc(C(=O)NCc2ccc3[nH]c4c(c3c2)CCCC4)cc1,16.4
6,CC(OC(=O)C(C)Oc1ccccc1)C(=O)Nc1ccc(S(=O)(=O)N2CCCCC2)cc1 (centres unmarked),12.9
7,Cc1ccc(S(=O)(=O)N2CCN(c3ccnc4cc(Cl)ccc34)CC2)cc1C,21.6
8,CC(=O)c1ccc2c(c1)OCCOCCOc1ccc(C(C)=O)cc1OCCOCCO2,-84.8
9,CC(C)Cc1cc(CN2CCCC(CO)(Cc3cccc(Cl)c3)C2)[nH]n1 (centres unmarked),-14.7
10,CCOC(=O)C1(CCc2ccccc2)CCN(Cc2cnc(N(C)C)s2)CC1,-86.4
11,CN1C2CCC1CC(N(CCc1ccccc1)C(=O)c1ccc(Cl)cc1)C2.Cl (centres unmarked),-78.8
12,CCOc1ccc2c(c1)sc(N)[n+]2Cc1cc(C)cc2cccnc12.[Br-],-56.2
13,COc1cc(O)c(C(CCN2CCCC(C)C2)c2ccc(N(C)C)cc2)c(OC)c1 (centres unmarked),-9.72
14,CN(C)CCCn1c(SCC(=O)N2CC(=O)Nc3ccccc32)nc2ccccc2c1=O,9.8
15,COc1ccc(C(=O)N2CCN(C3CCCCC3)CC2)cc1OC.O=C(O)C(=O)O,-74.2
16,CN1CCN(CCCCOc2ccccc2-c2ccccc2)CC1.O=C(O)C(=O)O,16.8
17,CCCCCn1c(CN2CCN(Cc3ccccc3)CC2)nc2c1c(=O)[nH]c(=O)n2C,-72.5
18,O=C(CN1C(=O)/C(=C/c2ccccc2F)Sc2ccccc21)N1CCN(c2ccccn2)CC1,12.8
19,CCCCn1c(SCC(=O)NCc2ccco2)nc2c(sc3ccccc32)c1=O,-4.7
20,CC(C)n1c(/C=C/[C@H](O)C[C@H](O)CC(=O)[O-])c(-c2ccc(F)cc2)c2ccccc21.[Na+],11.8
21,CCOC(=O)C1=NN(c2ccc(C)cc2)C2(S1)SC(C(C)=O)=C(C)N2c1ccccc1 (centres unmarked),8.85
22,COc1ccc(NC(=S)N(CCCN2CCCC2)Cc2cccs2)cc1,-7.06
23,Cc1ccc(C)c(N2CCN(C(=O)c3ccc(Cn4c(=O)[nH]c5ccccc5c4=O)cc3)CC2)c1,11.6

row,Compound,"hERG current change (%, negative = inhibition) at 1uM [%]"
1,CS(=O)(=O)Nc1ccc(C2=NN(C(=O)c3ccco3)C(c3ccc(F)cc3)C2)cc1 (centres unmarked),-44.7
2,COc1ccccc1CNC(=O)CSc1nc2ccccc2c(=O)n1CCCN1CCOCC1,-6.17
3,Cc1ccc2c(c1)N(C(=O)CCC(=O)NCCCN1CCN(C)CC1)CCO2,7.21
4,Oc1c(C=Nc2ccccc2)sc2ccccc12,12.4
5,O=C(Cc1ccc(Br)cc1)Nc1cccc(-c2cn3c(n2)SCC3)c1,12.2
6,CN1CCN(CCc2nc3cc(NC(=O)COc4ccccc4)ccc3n2C)CC1,-13.2
7,Cc1nc(N2CCN(C(=O)CCC(=O)O)CC2)c2c(C)c(C)sc2n1,-4.32
8,Cc1cc(C)c(S(C)(=O)=O)c(S(=O)c2ccc(Cl)cc2)n1 (centres unmarked),3.19
9,COc1ccc(/C=C/CN2CCCC(CO)(Cc3cccc(Cl)c3)C2)cc1 (centres unmarked),3.25
10,O=[N+]([O-])c1ccc2oc(C3CCCCC3)nc2c1,14.4
11,COc1ccc(CCNCC(O)COc2cccc(C(C)=O)c2)cc1OC.O=C(O)C(=O)O (centres unmarked),16
12,OC(COC(c1ccccc1)c1ccccc1)CN1CCc2ccccc2C1 (centres unmarked),-75.3
13,COc1ccc(C2CCCN2C(=S)Nc2cccc(Cl)c2C)cc1OC (centres unmarked),2.08
14,C/C(=N/NC(=O)CN1CCN(Cc2ccccc2Cl)CC1)c1ccncc1,-18.3
15,COC(=O)CSC(C(=O)Nc1ccc(C)c(C)c1)c1ccccc1 (centres unmarked),-4.33
16,CCOc1ccc2[nH]c(O)c(NC(C)=O)c2c1,5.98
17,CCCCN(C)CCN1C(=O)C2C(C(=O)Nc3ccc(C)cc3)C3C=CC2(O3)C1C(=O)NC1CCCCC1 (centres unmarked),15.1
18,CC(Oc1ccccc1)C(=O)NC1CCN(Cc2ccccc2)CC1 (centres unmarked),-5.84
19,N#Cc1nc(COc2ccccc2)oc1N1CCN(Cc2ccccc2)CC1,-3.01
20,CCOCCCn1c(=NC(C)=O)c(C#N)cc2c(=O)n3cccc(C)c3nc21,-7.46
21,COc1ccc(C(=O)C2CCCN(Cc3c(C)[nH]c4ccccc34)C2)c(OC)c1 (centres unmarked),-28.6
22,CSCCC(NC(=O)c1ccco1)C(=O)N1CC=C(c2ccccc2)CC1 (centres unmarked),-1.93
23,CCOC(=O)c1c(NC(=S)Nc2ccccc2)sc2c1CCN(CCc1ccccc1)C2,2.54

row,Compound,"hERG current change (%, negative = inhibition) at 1uM [%]"
1,Cc1cccc(CS(=O)(=O)Cc2ccc(C(=O)N3CCC4(CC3)OCCO4)o2)c1,10
2,CCCn1c(N2CCN(Cc3ccc(Cl)cc3)CC2)nc2ccccc21.Cl,-4.77
3,COC(=O)[C@]1(C)N[C@H](c2ccc(-c3ccccc3)cc2)[C@@H]2C(=O)N(C)C(=O)[C@@H]21.O=C(O)C(F)(F)F,15.8
4,COc1ccc(OC)c2c1nc1n2CCS1,4.74
5,COc1cc(CN2CCC(CO)(Cc3cccc(C(F)(F)F)c3)CC2)ccc1F,-15.9
6,COc1ccc(CCn2c(=N)c(C(=O)NCCN3CCOCC3)cc3c(=O)n4cccc(C)c4nc32)cc1OC,-44.4
7,COc1cccc(Cn2c(NCC(C)C)nc3c2c(=O)n(C)c(=O)n3C)c1,-7.04
8,Cc1ccc(C(=O)NCCCNCCCNC(=O)c2ccc(C)nc2)cn1,-10.3
9,CCCCN(C)CCN1C(=O)C2C(C(=O)Nc3ccc(Cl)cc3)C3C=CC2(O3)C1C(=O)NC1CCCCC1 (centres unmarked),-60.5
10,O=C(C1CCCN(S(=O)(=O)c2ccccc2)C1)N1CCN(c2ccccc2)CC1 (centres unmarked),-12.7
11,Cc1ccc(OCCN2CCNCC2)c([N+](=O)[O-])c1.O=C(O)C(=O)O,17.4
12,O=C(CNC(=O)c1ccc(Cl)cc1)OCC(=O)c1ccccc1,-0.984
13,Cc1cccc(C(=O)NCCCNC(=O)c2ccc(C)nc2)c1,10.6
14,Cn1cccc1C(=O)NC1CCCCC1,5.24
15,COc1ccccc1N1CCN(S(=O)(=O)c2c(C)sc3ncn(CC(=O)NCCN(C)C)c(=O)c23)CC1,10.8
16,Cc1nonc1OCCN1CCN(c2ccccc2[N+](=O)[O-])CC1.Cl,-2.31
17,COc1cccc(C2=NOC(C(=O)Nc3ccc4c(c3)OCO4)C2)c1 (centres unmarked),12.7
18,COc1ccc2[nH]cc(C(=O)CN(C)CCc3ccc(OC)c(OC)c3)c2c1,-60.6
19,O=C(NCC1(N2CCCCC2)CCCCC1)C1CC(=O)N(c2ccc3c(c2)OCCO3)C1 (centres unmarked),14.3
20,CCOC(=O)c1c(CSC(=N)N)n(-c2ccccc2)c2cc(Br)c(OC(C)=O)cc12,-57.4
21,O=C(Cc1cccs1)Nc1nnc(SCc2cccc3ccccc23)s1,-3.03
22,Cl.Oc1ccc(Nc2nc(N3CCCC3)c3ccccc3n2)cc1,-62.7
23,Cc1cccc(CN2CCN(Cc3ccc(-n4cccn4)cc3)CC2CCO)n1 (centres unmarked),-1.6

row,Compound,"hERG current change (%, negative = inhibition) at 1uM [%]"
1,Cn1c(CN2CCCCC2)nc2cc(NS(=O)(=O)c3ccc(F)cc3)ccc21,-21.8
2,Nc1ccc(O)cc1,10.2
3,CC12CCC(=O)N1C(C(=O)OCC(=O)Nc1cccc(S(=O)(=O)N3CCCCCC3)c1)CS2 (centres unmarked),-51.9
4,O=C(c1cc(-c2ccc(Cl)cc2)n(-c2cc(Cl)ccc2Cl)n1)N1CCOCC1,-3.98
5,OCCC1CN(Cc2cccc3c2OCO3)CCN1Cc1ccccc1 (centres unmarked),7.11
6,CC(C)(C)OC(=O)N1CCC(Cc2cc(-c3cccc(Br)c3)no2)(C(=O)O)CC1,-14
7,O=C(Cn1cnc2c(oc3ccccc32)c1=O)NCC1CCCO1 (centres unmarked),9.36
8,O=C1c2ccccc2C(=O)c2c1cccc2N1CCN(Cc2ccccc2)CC1,-6.21
9,CCOC(=O)C1(CC2CC2)CCN(Cc2cn(C)c3ccccc23)CC1,12.2
10,Cn1cnnc1SCc1ccccc1Br,12.6
11,CCOC(=O)/C(C#N)=C\c1c(C)cc(C)c(COC(C)=O)c1C,15.6
12,O=[N+]([O-])c1ccc(S(=O)(=O)N2CCN(c3ccnc4cc(Cl)ccc34)CC2)cc1,-77.8
13,Cc1ccc2nc(-c3ccccc3)nc(SC(C)C(=O)NCc3cccs3)c2c1 (centres unmarked),16.6
14,COc1ccccc1NS(=O)(=O)c1cc(NC(=O)C2CC2)ccc1N1CCOCC1,19.5
15,Cc1ccc(/C=C/C(=O)NCCCN2CCN(CCCNC(=O)/C=C/c3ccc(C)cc3)CC2)cc1,7.32
16,O=C(Nc1ccc(Cl)cn1)Nc1ccccc1F,0.928
17,O=C(CN1CCCC1)Nc1ccc(Cl)cc1C(=O)c1ccccc1.O=C(O)C(=O)O,0.588
18,Cc1ccc(N2CC(C(=O)N3CCC4(CC3)CC(=O)c3ccccc3O4)CC2=O)cc1 (centres unmarked),-47.4
19,Cc1c(=O)n(OCc2ccccc2)c2ccccc2[n+]1[O-],9.46
20,CCOc1ccccc1OCC(=O)O,12.1
